# Test results reported in paper PMC7862700, “An all-to-all approach to the identification of sequence-specific readers for epigenetic DNA modifications on cytosine”.
# Assays:
# Experiment in all cases: DAPPL (digital affinity profiling via proximity ligation, sequencing); 10 mM Tris-HCl pH 7.5, 50 mM NaCl, 1 mM DTT, 4% glycerol, room temperature, 30 min; GST-TFs on glutathione beads, 16-mer random dsDNA library, 0.1% formaldehyde crosslink after washing; high values mean tight binding
# FLI1 = biological target: T1, FLI1 (Homo sapiens, UniProt Q01543 1-452); details: protein: recombinant; tags: N-terminal GST; dsDNA, one strand shown
# T1 sequence: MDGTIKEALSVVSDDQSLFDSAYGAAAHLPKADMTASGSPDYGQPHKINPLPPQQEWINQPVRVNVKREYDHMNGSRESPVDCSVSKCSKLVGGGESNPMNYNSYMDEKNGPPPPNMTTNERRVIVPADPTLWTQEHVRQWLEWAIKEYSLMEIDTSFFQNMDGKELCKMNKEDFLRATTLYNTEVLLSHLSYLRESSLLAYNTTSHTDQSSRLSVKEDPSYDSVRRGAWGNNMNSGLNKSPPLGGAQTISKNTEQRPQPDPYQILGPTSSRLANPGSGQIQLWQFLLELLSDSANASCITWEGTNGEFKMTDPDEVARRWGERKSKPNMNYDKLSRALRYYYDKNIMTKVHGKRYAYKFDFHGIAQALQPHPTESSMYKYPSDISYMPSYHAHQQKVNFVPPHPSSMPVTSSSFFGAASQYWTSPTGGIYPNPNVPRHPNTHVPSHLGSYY
# Procedure, shortened: (§1)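 Binding signal is defined as a hexamer's read frequency for one factor over its frequency for the tag-only sample. To obtain reads, GST-fused human transcription factors were expressed in yeast, captured on glutathione beads, barcoded with DNA and pooled with that sample. Pools met 200 nmole of a 16-mer random double-stranded DNA library in Tris/NaCl/DTT/glycerol buffer for 30 min at room temperature before washing, 0.1% formaldehyde crosslinking, proximity ligation (BsaI/T4 ligase, 1 h, 37 °C), PCR and Illumina NextSeq500 sequencing.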
# ELK1 = biological target: T2, ELK1 (Homo sapiens, UniProt P19419 1-428); details: protein: recombinant; tags: N-terminal GST; dsDNA, one strand shown
# T2 sequence: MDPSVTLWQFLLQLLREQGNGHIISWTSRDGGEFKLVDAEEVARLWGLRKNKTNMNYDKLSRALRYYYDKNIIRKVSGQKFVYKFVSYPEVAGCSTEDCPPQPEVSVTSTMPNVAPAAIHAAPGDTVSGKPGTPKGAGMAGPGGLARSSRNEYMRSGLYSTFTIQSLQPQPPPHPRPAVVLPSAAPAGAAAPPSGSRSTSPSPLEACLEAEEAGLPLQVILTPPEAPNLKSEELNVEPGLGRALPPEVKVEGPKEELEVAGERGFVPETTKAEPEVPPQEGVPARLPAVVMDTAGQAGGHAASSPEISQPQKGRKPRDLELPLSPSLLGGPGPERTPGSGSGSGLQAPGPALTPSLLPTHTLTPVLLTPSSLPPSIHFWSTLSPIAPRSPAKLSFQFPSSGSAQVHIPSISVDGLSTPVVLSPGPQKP
# Procedure, shortened: as §1
# GABPA = biological target: T3, GABPA (Homo sapiens, UniProt Q06546 1-454); details: protein: recombinant; tags: N-terminal GST; dsDNA, one strand shown
# T3 sequence: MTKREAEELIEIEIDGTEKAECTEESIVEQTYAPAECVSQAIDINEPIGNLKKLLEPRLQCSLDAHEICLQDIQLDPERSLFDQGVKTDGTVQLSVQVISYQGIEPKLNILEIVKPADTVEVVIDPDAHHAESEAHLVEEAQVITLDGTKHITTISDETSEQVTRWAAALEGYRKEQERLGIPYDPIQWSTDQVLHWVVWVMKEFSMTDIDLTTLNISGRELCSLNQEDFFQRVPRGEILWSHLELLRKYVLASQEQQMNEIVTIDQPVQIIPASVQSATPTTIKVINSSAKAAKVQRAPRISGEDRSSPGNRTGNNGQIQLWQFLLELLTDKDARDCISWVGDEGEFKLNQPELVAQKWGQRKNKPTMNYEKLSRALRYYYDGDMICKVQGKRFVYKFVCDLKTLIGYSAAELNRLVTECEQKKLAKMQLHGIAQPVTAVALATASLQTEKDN
# Procedure, shortened: as §1
# ERG = biological target: T4, ERG (Homo sapiens, UniProt P11308 1-479); details: protein: recombinant; tags: N-terminal GST; dsDNA, one strand shown
# T4 sequence: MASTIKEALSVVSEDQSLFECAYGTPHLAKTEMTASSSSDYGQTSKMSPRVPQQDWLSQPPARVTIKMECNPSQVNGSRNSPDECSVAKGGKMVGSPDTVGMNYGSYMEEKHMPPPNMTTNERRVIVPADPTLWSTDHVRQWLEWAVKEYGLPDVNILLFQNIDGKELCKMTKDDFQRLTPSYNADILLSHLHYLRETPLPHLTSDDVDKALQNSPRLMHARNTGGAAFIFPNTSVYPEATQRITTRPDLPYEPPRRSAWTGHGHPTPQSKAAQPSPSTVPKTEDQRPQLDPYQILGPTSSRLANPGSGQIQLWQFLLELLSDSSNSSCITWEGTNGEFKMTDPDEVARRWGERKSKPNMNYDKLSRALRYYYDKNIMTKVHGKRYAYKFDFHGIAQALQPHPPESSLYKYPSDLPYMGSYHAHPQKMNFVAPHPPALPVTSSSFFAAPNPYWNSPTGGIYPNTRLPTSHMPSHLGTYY
# Procedure, shortened: as §1
# ELF1 = ELF1 (Homo sapiens, UniProt P32519 1-619); details: protein: recombinant; tags: N-terminal GST; dsDNA, one strand shown
# Procedure, shortened: as §1
# EHF = biological target: T5, EHF (Homo sapiens, UniProt Q9NZC4 1-300); details: protein: recombinant; tags: N-terminal GST; dsDNA, one strand shown
# T5 sequence: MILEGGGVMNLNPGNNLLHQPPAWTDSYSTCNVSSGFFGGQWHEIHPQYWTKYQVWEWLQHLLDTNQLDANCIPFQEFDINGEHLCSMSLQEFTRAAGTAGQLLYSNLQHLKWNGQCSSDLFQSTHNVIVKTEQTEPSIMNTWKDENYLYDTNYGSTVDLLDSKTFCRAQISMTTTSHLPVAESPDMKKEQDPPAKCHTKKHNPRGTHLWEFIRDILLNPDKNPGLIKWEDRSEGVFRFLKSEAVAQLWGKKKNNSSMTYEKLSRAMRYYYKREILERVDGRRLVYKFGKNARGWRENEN
# Procedure, shortened: as §1
# SPI1 = SPI1 (Homo sapiens, UniProt P17947 1-270); details: protein: recombinant; tags: N-terminal GST; dsDNA, one strand shown
# Procedure, shortened: as §1
# SPIB = SPIB (Homo sapiens, UniProt Q01892 1-262); details: protein: recombinant; tags: N-terminal GST; dsDNA, one strand shown
# Procedure, shortened: as §1
# ELK3 = biological target: T6, ELK3 (Homo sapiens, UniProt P41970 1-407); details: protein: recombinant; tags: N-terminal GST; dsDNA, one strand shown
# T6 sequence: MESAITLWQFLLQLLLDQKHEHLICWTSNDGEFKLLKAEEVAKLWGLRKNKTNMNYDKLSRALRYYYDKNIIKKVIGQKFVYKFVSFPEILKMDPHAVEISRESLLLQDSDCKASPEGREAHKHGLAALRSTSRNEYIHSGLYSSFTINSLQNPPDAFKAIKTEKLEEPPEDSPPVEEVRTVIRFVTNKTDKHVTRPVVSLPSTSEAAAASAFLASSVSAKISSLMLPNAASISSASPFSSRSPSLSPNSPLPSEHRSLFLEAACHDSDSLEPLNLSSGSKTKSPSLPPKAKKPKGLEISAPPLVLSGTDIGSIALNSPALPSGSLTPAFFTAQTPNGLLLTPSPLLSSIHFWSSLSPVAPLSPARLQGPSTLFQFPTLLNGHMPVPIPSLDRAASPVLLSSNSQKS
# Procedure, shortened: as §1
# FEV = biological target: T7, FEV (Homo sapiens, UniProt Q99581 1-238); details: protein: recombinant; tags: N-terminal GST; dsDNA, one strand shown
# T7 sequence: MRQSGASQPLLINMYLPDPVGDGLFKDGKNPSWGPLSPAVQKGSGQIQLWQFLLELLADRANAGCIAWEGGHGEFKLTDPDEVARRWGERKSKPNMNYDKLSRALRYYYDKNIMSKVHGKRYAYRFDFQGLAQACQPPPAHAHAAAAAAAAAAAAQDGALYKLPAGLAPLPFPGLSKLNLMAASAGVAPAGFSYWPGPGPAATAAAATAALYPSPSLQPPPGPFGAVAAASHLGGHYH
# Procedure, shortened: as §1
# ETV5 = ETV5 (Homo sapiens, UniProt P41161 1-510); details: protein: recombinant; tags: N-terminal GST; dsDNA, one strand shown
# Procedure, shortened: as §1
# HSF1 = HSF1 (Homo sapiens, UniProt Q00613 1-529); details: protein: recombinant; tags: N-terminal GST; chain copies: 3; dsDNA, one strand shown
# Procedure, shortened: as §1
# SPIC = biological target: T8, SPIC (Homo sapiens, UniProt Q8N5J4 1-248); details: protein: recombinant; tags: N-terminal GST; dsDNA, one strand shown
# T8 sequence: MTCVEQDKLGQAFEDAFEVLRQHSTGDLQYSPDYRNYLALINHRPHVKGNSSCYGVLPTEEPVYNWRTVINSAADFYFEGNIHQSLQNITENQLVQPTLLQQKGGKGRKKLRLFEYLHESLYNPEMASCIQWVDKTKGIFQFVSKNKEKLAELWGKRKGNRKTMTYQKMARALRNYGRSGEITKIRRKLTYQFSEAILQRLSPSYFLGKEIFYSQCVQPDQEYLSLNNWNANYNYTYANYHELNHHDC
# Procedure, shortened: as §1
# ELF4 = ELF4 (Homo sapiens, UniProt Q99607 1-663); details: protein: recombinant; tags: N-terminal GST; dsDNA, one strand shown
# Procedure, shortened: as §1
# ELK4 = biological target: T9, ELK4 (Homo sapiens, UniProt P28324-2 1-405); details: protein: recombinant; tags: N-terminal GST; dsDNA, one strand shown
# T9 sequence: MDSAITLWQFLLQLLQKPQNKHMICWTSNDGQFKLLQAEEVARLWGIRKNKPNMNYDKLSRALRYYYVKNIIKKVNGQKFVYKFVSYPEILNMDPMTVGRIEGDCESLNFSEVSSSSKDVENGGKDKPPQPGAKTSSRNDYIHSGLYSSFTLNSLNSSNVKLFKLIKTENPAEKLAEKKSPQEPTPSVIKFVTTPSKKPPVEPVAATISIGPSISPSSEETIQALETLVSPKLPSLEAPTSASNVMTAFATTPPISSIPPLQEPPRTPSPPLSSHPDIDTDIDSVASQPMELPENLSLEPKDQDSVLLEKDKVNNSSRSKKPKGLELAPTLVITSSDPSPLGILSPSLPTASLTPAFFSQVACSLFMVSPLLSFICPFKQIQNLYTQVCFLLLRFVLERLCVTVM
# Procedure, shortened: as §1
# ETV2 = biological target: T10, ETV2 (Homo sapiens, UniProt O00321 1-342); details: protein: recombinant; tags: N-terminal GST; dsDNA, one strand shown
# T10 sequence: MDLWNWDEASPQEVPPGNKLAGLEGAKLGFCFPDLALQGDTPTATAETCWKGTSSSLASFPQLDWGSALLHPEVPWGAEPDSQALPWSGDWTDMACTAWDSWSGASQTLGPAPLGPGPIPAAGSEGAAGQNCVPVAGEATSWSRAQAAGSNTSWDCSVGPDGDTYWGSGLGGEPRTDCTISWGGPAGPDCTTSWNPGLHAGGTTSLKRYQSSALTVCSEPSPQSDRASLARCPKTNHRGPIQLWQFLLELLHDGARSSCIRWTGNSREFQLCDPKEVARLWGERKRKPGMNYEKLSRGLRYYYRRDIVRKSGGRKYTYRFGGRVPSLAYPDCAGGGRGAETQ
# Procedure, shortened: as §1
# ELF3 = biological target: T11, ELF3 (Homo sapiens, UniProt P78545 1-371); details: protein: recombinant; tags: N-terminal GST; dsDNA, one strand shown
# T11 sequence: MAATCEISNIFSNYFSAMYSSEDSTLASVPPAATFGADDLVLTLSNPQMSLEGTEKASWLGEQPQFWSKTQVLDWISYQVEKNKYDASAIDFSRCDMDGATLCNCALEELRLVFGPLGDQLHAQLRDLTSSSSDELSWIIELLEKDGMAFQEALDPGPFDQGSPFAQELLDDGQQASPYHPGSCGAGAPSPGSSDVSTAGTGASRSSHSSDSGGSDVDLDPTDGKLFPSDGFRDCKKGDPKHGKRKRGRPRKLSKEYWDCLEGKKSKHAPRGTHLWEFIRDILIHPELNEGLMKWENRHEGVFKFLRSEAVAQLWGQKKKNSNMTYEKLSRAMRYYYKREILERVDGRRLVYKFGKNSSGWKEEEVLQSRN
# Procedure, shortened: as §1
# CRX = CRX (Homo sapiens, UniProt O43186 1-299); details: protein: recombinant; tags: N-terminal GST; dsDNA, one strand shown
# Procedure, shortened: as §1
# ETV1 = ETV1 (Homo sapiens, UniProt P50549 1-477); details: protein: recombinant; tags: N-terminal GST; dsDNA, one strand shown
# Procedure, shortened: as §1
# Chain of SPIB (Q01892 whole entry): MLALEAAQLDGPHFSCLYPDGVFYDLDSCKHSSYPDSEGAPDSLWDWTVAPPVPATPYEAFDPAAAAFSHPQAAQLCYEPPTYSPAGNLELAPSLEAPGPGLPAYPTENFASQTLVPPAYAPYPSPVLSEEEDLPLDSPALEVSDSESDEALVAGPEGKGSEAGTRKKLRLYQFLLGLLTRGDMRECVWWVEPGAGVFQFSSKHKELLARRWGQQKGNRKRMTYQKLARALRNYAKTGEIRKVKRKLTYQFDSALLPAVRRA
# Chain of CRX (O43186 whole entry): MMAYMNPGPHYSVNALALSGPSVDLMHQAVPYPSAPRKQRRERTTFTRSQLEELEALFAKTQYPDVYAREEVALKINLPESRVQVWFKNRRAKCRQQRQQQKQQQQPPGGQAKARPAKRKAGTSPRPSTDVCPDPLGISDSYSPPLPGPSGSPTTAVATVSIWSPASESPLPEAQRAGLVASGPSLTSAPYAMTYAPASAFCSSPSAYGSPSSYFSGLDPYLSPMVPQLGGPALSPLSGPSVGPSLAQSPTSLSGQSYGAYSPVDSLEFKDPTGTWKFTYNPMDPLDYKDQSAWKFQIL
# Chain of ETV1 (P50549 whole entry): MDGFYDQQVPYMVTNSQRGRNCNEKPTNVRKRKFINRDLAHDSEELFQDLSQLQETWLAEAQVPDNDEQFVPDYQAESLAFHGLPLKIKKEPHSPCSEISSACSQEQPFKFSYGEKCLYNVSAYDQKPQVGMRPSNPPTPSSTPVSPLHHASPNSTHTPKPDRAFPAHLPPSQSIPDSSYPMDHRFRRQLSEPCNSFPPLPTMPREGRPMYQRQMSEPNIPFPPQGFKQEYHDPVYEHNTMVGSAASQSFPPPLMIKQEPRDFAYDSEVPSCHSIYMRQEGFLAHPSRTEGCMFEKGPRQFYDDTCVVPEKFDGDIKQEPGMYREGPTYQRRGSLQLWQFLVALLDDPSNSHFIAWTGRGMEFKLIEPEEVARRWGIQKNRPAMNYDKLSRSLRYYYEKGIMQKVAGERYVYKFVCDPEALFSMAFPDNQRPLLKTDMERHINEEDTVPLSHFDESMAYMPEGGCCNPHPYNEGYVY
# Chain of ELF4 (Q99607 whole entry): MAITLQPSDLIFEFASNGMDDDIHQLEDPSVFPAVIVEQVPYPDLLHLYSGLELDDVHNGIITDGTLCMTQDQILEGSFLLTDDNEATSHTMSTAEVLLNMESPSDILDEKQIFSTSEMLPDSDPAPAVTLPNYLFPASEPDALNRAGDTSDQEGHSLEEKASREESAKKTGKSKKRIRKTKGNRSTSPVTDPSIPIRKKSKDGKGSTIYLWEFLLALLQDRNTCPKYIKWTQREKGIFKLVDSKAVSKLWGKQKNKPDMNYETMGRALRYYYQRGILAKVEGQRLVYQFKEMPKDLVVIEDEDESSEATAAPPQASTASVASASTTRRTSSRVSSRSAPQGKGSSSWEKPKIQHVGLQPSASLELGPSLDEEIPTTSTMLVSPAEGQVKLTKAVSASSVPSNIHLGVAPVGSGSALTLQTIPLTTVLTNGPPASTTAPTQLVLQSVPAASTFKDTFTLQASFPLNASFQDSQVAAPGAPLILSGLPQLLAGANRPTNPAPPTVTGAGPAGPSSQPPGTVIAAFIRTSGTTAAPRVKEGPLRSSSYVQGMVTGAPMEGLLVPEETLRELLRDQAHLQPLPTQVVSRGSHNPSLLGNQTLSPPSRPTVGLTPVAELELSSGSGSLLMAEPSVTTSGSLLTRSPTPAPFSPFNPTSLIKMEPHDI
# Chain of ELF1 (P32519 whole entry): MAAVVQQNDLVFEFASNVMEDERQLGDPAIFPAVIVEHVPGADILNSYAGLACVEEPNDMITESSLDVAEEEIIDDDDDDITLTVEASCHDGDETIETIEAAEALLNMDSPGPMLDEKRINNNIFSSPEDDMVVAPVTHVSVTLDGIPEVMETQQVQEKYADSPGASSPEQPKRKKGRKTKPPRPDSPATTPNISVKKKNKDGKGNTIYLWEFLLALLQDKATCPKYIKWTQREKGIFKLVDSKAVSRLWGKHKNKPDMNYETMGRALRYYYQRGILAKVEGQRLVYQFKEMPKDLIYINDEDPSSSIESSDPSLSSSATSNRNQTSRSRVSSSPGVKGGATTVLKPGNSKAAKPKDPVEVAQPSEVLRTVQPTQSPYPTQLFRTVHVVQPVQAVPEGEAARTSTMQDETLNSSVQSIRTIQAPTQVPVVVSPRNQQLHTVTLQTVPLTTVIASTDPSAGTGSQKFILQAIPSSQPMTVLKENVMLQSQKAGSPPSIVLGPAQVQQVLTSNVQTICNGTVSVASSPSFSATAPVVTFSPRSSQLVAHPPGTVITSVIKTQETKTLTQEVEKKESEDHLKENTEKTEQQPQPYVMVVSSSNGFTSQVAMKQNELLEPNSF
# Chain of HSF1 (Q00613 whole entry): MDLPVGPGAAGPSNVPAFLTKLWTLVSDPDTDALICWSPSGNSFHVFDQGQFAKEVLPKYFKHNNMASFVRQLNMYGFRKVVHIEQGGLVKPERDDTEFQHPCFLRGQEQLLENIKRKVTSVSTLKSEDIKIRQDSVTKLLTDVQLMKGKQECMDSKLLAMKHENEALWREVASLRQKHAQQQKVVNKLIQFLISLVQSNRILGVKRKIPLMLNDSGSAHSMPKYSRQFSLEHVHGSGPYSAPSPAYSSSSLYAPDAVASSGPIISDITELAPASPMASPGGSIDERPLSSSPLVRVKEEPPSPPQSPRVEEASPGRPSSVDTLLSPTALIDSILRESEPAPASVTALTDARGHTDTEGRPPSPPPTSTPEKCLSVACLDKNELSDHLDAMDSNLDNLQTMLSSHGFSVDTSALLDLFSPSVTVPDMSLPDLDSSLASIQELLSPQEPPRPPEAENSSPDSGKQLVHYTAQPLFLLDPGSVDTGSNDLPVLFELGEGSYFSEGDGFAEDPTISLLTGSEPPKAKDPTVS
# Chain of ETV5 (P41161 whole entry): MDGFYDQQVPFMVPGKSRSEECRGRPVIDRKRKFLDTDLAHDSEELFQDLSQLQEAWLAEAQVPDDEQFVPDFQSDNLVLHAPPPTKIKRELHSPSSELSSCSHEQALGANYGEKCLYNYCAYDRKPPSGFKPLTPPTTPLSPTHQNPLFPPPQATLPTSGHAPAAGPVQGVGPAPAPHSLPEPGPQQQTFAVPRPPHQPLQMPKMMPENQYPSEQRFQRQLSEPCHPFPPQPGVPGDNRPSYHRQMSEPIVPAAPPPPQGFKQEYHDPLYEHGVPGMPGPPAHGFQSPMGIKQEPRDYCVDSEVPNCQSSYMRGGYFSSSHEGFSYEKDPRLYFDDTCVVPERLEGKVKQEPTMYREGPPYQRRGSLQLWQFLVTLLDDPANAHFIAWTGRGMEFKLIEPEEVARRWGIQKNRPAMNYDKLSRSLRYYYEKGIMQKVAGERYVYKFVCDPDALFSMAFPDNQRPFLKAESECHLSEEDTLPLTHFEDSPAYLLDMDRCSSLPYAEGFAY
sequence,measurement,setting,value
CAACTT,binding signal,FLI1,"1.62 fold enrichment (6-mer frequency, TF over GST control)"
same,binding signal,ELK1,"1.62 fold enrichment (6-mer frequency, TF over GST control)"
same,binding signal,GABPA,"1.53 fold enrichment (6-mer frequency, TF over GST control)"
same,binding signal,ERG,"1.68 fold enrichment (6-mer frequency, TF over GST control)"
same,binding signal,ELF1,"1.55 fold enrichment (6-mer frequency, TF over GST control)"
same,binding signal,EHF,"1.54 fold enrichment (6-mer frequency, TF over GST control)"
same,binding signal,SPI1,"1.69 fold enrichment (6-mer frequency, TF over GST control)"
same,binding signal,SPIB,"1.68 fold enrichment (6-mer frequency, TF over GST control)"
same,binding signal,ELK3,"1.59 fold enrichment (6-mer frequency, TF over GST control)"
same,binding signal,FEV,"1.78 fold enrichment (6-mer frequency, TF over GST control)"
same,binding signal,ETV5,"1.58 fold enrichment (6-mer frequency, TF over GST control)"
same,binding signal,HSF1,"1.22 fold enrichment (6-mer frequency, TF over GST control)"
same,binding signal,SPIC,"1.77 fold enrichment (6-mer frequency, TF over GST control)"
same,binding signal,ELF4,"1.57 fold enrichment (6-mer frequency, TF over GST control)"
same,binding signal,ELK4,"1.65 fold enrichment (6-mer frequency, TF over GST control)"
same,binding signal,ETV2,"1.4 fold enrichment (6-mer frequency, TF over GST control)"
same,binding signal,ELF3,"1.61 fold enrichment (6-mer frequency, TF over GST control)"
same,binding signal,CRX,"1.25 fold enrichment (6-mer frequency, TF over GST control)"
same,binding signal,ETV1,"1.54 fold enrichment (6-mer frequency, TF over GST control)"
